Source: PubChem
PRMT1 inh = PRMT1 (human) inhibition, primary screen; hit rate 1.3% among 370,000; inhibition, % at 2.79 µM; Q99873; AID 652257; recombinant PRMT1, activity-based probe fluorescence polarization;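 active = inhibition above about 21% made by adding two undisclosed values, limit read from the data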
Target sequence (Q99873 whole entry, looked up): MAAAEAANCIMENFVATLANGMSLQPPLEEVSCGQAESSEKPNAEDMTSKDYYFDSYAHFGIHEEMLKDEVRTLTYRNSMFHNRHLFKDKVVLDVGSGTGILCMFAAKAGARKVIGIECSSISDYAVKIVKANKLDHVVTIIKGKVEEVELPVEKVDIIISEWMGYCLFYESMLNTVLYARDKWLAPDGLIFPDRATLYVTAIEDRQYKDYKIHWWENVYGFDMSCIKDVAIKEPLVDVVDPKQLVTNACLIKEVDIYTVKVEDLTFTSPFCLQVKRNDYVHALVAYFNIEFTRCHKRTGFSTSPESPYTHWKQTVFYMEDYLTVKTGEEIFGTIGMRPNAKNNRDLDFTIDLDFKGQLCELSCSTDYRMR
TCR-CD3 inh = blocks the human TCR-CD3 interaction; inhibition, % at 9.4 µM; TAMRA-labeled TCR probe fluorescence, biochemical; hit rate 0.37% among 360,000; in the data active = inhibition above about 19%;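 also: recombinant mutant TCR 2C K166C tagged with TAMRA read by polarization; 0% = receptor in buffer alone and 100% = receptor with positive control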
SIAE inh = inhibitors of human sialic acid acetylesterase SIAE; Q9HAT2; SIAE FP-Rh probe binding, fluorescence polarization; inhibition, % at 9.66 µM; hit rate 0.69% among 370,000;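 active = inhibition above a cutoff: mean of compounds within the control limits plus 3 SD of those, cut at about 17% in these data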;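 also: 0% = plate median of compound wells and 100% = probe without SIAE protein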
PME-1 primary = blocks human protein phosphatase methylesterase 1; Q9Y570; inhibition, % at 5.9 µM; recombinant PME-1, FP-Rh probe fluorescence polarization; hit rate 0.53% among 320,000;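 active = inhibition above the campaign mean of all compounds plus 3 SD, cut at about 26% in these data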;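 also: competitive labeling of PME-1 active site by serine hydrolase directed probe; 0% = PME-1 with DMSO and 100% = wells lacking PME-1 enzyme; inhibitors block probe labeling so polarization falls and inhibition rises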
PAD4 inh = PAD4 (human) enzyme inhibition | Q9UM07 | hit rate 0.41% among 330,000 | recombinant PAD4, RCA probe fluorescence polarization | inhibition, % at 6.36 µM;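 active = percent inhibition above a cutoff equal to the mean of all tested compounds plus 3 SD, cut at about 15% in these data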;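 also: 0% = PAD4 with RCA probe and DMSO and 100% = probe without PAD4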
Fam108B counter = blocks mouse Fam108B hydrolase in RBBP9 counter-screen. recombinant Fam108B, FP-Rh probe fluorescence polarization. inhibition, % at 9.51 µM. hit rate 0.33% among 300,000. AID 1947;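 active = inhibition above the screen mean inhibition plus 3 SD, computed separately per campaign, cut at about 18% in these data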;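 also: inhibitors lower polarization as less probe binds the enzyme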
SIAE confirm = confirmation of human SIAE inhibitors. inhibition, % at 9.66 µM. hit rate 13% among 2,300. SIAE FP-Rh activity-based probe, fluorescence polarization. shares compounds with SIAE inh;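 active = mean inhibition of the replicates above the hit cutoff set in the primary screen, cut at about 17% in these data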;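 also: 0% = SIAE with DMSO and probe and 100% = probe without SIAE; inhibitors lower polarization as more probe stays unbound to SIAE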
Numbers without * were called inactive; nt = no result given. A selection: hits, their analogues and other compounds. The true share with any hit is near 2.6%.

SMILES	PRMT1 inh	TCR-CD3 inh	SIAE inh	PME-1 primary	PAD4 inh	Fam108B counter	SIAE confirm
COc1ccc(-c2cc(-c3nnc4sc(-c5cccs5)nn34)[nH]n2)cc1	0	nt	-17	nt	nt	nt	nt
Cc1ccccc1NC(=S)N1CCN(c2ccccc2)CC1	-3	4	18*	-6	-2	2	3
COc1cc(NC(=O)C2CCCN(S(=O)(=O)c3ccc(C)cc3)C2)cc(OC)c1 (centres undefined)	-2	nt	-5	nt	nt	nt	nt
CC(C)CNS(=O)(=O)/C=C/c1ccccc1CNC(=O)OC(C)(C)C	3	nt	-2	nt	nt	nt	nt
COc1ccccc1OCC(=O)Nc1ccc(C(N)=O)cc1	-2	1	18*	-6	-1	1	-2
Cc1ccc(C(=O)N/N=C/c2c(O)ccc3ccccc23)cn1	-4	15	21*	17	-1	13	3
COC(=O)[C@]12C[C@H](CC(=O)N3CCCC3)C(=O)N(Cc3ccc(Cl)cc3Cl)C1=C[C@H](C1CCCC1)O[C@@H]2C	6	nt	5	nt	nt	nt	nt
Cc1ccccc1NC(=O)NNC(=O)c1ccc2ccccc2c1	-1	-2	4	nt	nt	nt	nt
CS(=O)(=O)c1ccc(Cl)c(NC(=O)c2cccc(N3C(=O)CCC3=O)c2)c1	2	-11	19*	-5	5	2	3
Cc1ccc(S(=O)(=O)N2CCOC23CCN(S(=O)(=O)c2cccs2)CC3)cc1	0	-5	18*	12	0	3	4
O=C1CCCC(O)=C1N=Nc1cccc(C(=O)O)c1	2	0	21*	-13	-13	15	5
CN(C)c1ccc(NC(=O)CSc2nnc(-c3ccco3)c(-c3ccco3)n2)cc1	12	0	10	19	-5	0	nt
O=C(N/N=C/c1ccc(O)c2ncccc12)c1cccc(Br)c1	-4	0	29*	23	-7	12	13
C=C(C)C(=O)Oc1ccc(N=Nc2ccc(C)cc2)ccc1=O	8	9	18*	nt	nt	nt	6
O=C(CCCOc1ccc(Cl)cc1Cl)Nc1ccc(O)cc1C(=O)O	5	-12	17*	4	-1	-3	-8
COC(=O)[C@@]12C[C@@H](CC(=O)NCc3ccc(C)o3)C(=O)N(Cc3ccc4c(c3)OCO4)C1=CCC(C)(C)C2	7	-5	17*	nt	nt	nt	6
O=C(CCc1ccccc1)Nc1cccc(S(=O)(=O)N2CCOCC2)c1	2	-2	25*	nt	-3	nt	-10
CN1CCN(c2nc(NCc3ccco3)nc(N)c2[N+](=O)[O-])CC1	-3	-1	16	-4	1	0	nt
COc1ccccc1CN1CCCC(N2CCN(c3ccccc3OC)CC2)C1 (centres undefined)	1	-4	0	nt	nt	nt	nt
CC1(c2nnnn2-c2ccc3c(c2)OCCO3)CSCC(=O)N1CCc1c[nH]c2ccccc12 (centres undefined)	-1	nt	4	nt	nt	nt	nt
CCOc1cc(/C=N/Nc2nc3ccccc3[nH]2)cc(Br)c1OCC(=O)N(C)C	1	-3	24*	-24	5	13	21*
O=C1NC(=O)C2(N1)c1ccccc1-c1ccccc12	1	-3	-1	nt	nt	nt	nt
COC(=O)c1c(C)[nH]c(C)c1C(C)=O	-10	6	2	-4	-4	-1	nt
COc1cccc(CN2CCc3[nH]c(=S)[nH]c(=O)c3C2)c1	0	1	22*	-8	-5	3	-1
CC(=O)NC(=S)Nc1ccc(NC(=S)NC(=O)/C=C/c2ccco2)cc1	9	0	31*	-6	3	-6	-28
SMILES	PRMT1 inh	TCR-CD3 inh	SIAE inh	PME-1 primary	PAD4 inh	Fam108B counter	SIAE confirm
COC(=O)[C@]12C[C@H](CC(=O)NCC34CC5CC(CC(C5)C3)C4)C(=O)N(Cc3ccccc3)C1=C[C@H](COCc1ccccc1)O[C@@H]2C	2	nt	2	nt	nt	nt	nt
CCCCCC(=O)Nc1ccc2ccccc2c1	2	3	0	0	1	-2	nt
CCOC(=O)c1c(C)[nH]c(O)c1C=Nc1ccccc1	10	6	22*	11	8	6	3
CCCCCCCCN1C(=O)[C@@H](CC(=O)NCCc2ccccc2OC)C[C@@]2(C(=O)OC)C1=C[C@H](C(C)C)O[C@@H]2C1CC1	-1	nt	9	nt	nt	nt	nt
CCN(CC(=O)NCc1ccc(Cl)cc1)C(=O)CCC(=O)c1ccc(F)cc1	-2	1	20*	7	-2	2	-2
Nc1[nH]c(C(=O)c2ccccc2)c(-c2ccc(Br)cc2)c1C(=O)N1CCN(CCO)CC1	-1	nt	-2	nt	nt	nt	nt
